# HCMV antiviral – blocks human cytomegalovirus replication; activity change, negative = inhibition, % at 57.5 µM; hit rate 4.5% among 410,000; AID 1259415; HFF cells, HCMV-luciferase reporter, 72 h; stronger effect = lower value; in the data active means activity change below about -60%; inconclusive means no clear call, values can overlap the other calls; inactive means above about -39%
#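 Two compound doses tested in HFFs infected with HCMV-luciferase, MOI 1 PFU/cell, 72 h at 37C. Lysate luminescence read with OneGlo; data normalized against buffer-only and 10uM Salinomycin inhibitor controls.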
# FMDV inh – antivirals against foot and mouth disease virus; FMDV antiviral cell-based qHTS; Potency, µM (series often up to 57.9 µM), inactives show at the highest dose activity change, negative = inhibition, usual class: inhibitors; hit rate 1.2% among 410,000; calls by dose curve; tested in HEK293T cells; further: read-out not given here; potency means the concentration at half of the fitted maximal effect; nearly all actives have a fitted effect of over 45% in size
# Sm TGR inh – inhibitors of Schistosoma mansoni thioredoxin glutathione reductase. Q962Y6. purified TGR, DTNB reduction, TNB absorbance 405 nm. Potency, µM (highest dose often 114 µM), for the others: at the top dose activity change, negative = inhibition, usual class: inhibitors. hit rate 3% among 360,000; further: potency means the concentration at half of the fitted maximal effect; nearly all actives have a fitted effect of over 60% in size
#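 Kinetic colorimetric format: TGR-catalysed, NADPH-driven DTNB reduction monitored via TNB absorbance. Enzyme dispensed at 20 nM; compound exposure 15 min at room temperature before reaction start.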
# Vaccinia mCherry – vaccinia inhibition (mCherry reporter). Vaccinia virus mCherry reporter infection, fluorescence. Potency, µM (series often up to 36.5 µM), without a hit: at the highest dose activity change, negative = inhibition, most hits filed as inhibitors. AID 720579. hit rate 0.63% among 310,000; calls by dose curve; tested in A549 cells; further: potency means the concentration at half of the fitted maximal effect; nearly all actives have a fitted effect of over 35% in size
# Vaccinia Venus – inhibitors of vaccinia virus (Venus reporter); hit rate 0.46% among 330,000; Vaccinia virus Venus reporter expression, fluorescence; Potency, µM (top dose mostly 36.5 µM), without a hit: at the top dose activity change, negative = inhibition, most hits filed as inhibitors; calls by dose curve; tested in A549 cells; further: potency means the concentration at half of the fitted maximal effect; nearly all actives have a fitted effect of over 30% in size
# HCV inhibitor – inhibitors of hepatitis C virus infection | Huh7.5.1 HCVcc-Cre infection, luciferase reporter, 44 h | Potency, µM (top dose mostly 41.8 µM), inactives show at the top dose activity change, negative = inhibition, most hits filed as inhibitors | hit rate 3.4% among 340,000; further: potency means the concentration at half of the fitted maximal effect
#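 After 44 h co-culture of compound, cells and HCVcc-Cre (~0.5 moi), substrate is added for 15 min at room temperature and luciferase measured over 15 sec. Cells were seeded at 1,000/well and pre-cultured 4 h.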
# The depositor's hits bear a star; i = inactive; ? = inconclusive; . = no result given; [ ] = remark or other dose. This is a sample that favours compounds with a hit; in the whole collection about 9.3% have one here. Unless noted, the call rests on the fitted dose curve; in most records, active means well fitted curve in the direction sought with a large enough effect; inconclusive means small, poorly fitted or top-dose-only effect, or another doubt; inactive means no such curve, though single readings can be large; an effect the other way counts as inactive or inconclusive. On the % scale 0 is the no-effect control and ±100 the full control effect.
SMILES,HCMV antiviral,FMDV inh,Sm TGR inh,Vaccinia mCherry,Vaccinia Venus,HCV inhibitor
COc1ccc(/C=N/Nc2nc(Nc3ccccc3)nc(N3CCCCC3)n2)cc1OC,38.0,14.2%,-6.1%,-23.3%,?,?
CCOc1ccc(-c2nonc2NC(=O)c2oc3cc(C)ccc3c2C)cc1,-33.9,-16.1%,-4.1%,-10.4%,-10.6%,.
COc1ccc2nc(C)cc(SCC(=O)N/N=C/c3cccc4ccccc34)c2c1,-68.2*,-19.6%,-0.8%,.,.,10µM*
CN(NC(=O)c1ccc(Cl)cc1)c1nc(-c2ccccc2)nnc1C(F)(F)F,-104.6*,31.6µM*,9.5%,-8.4%,-11.9%,-25.7%
COC(C[C@@H](O)CC(=O)COCc1ccccc1)OC,4.3,-11.1%,-4.3%,-10.1%,-2.3%,2.82µM*
CN(C)CCCNS(=O)(=O)c1ccc(-n2nnc3ccccc32)c([N+](=O)[O-])c1,-23.4,-0.6%,-2.3%,-23.8%,-7.3%,17.8µM*
COc1cnc(-c2ccccn2)nc1Oc1cccc(Cl)c1,-28.4,-17.7%,2.1%,-20.8%,-26.1%,13.6%
COc1ccc(/C=N/NC(=O)CNC(=O)/C=C/c2ccco2)cc1OC,-0.3,12.1%,25.1µM*,-21.0%,-14.0%,0.2%
O=C(NCC1CCCO1)C1CCCN(Cc2cnn(-c3ccccc3)c2-n2cccc2)C1 (stereo not drawn),-10.7,-24.3%,-14.2%,-10.8%[1.46 µM],-13.9%,-24.1%
O=C(Nc1ccccc1F)c1nc(S(=O)(=O)Cc2ccccc2F)ncc1Cl,-108.9*,?,2.82µM*,i,?,.
C1CCN(c2nc3nonc3nc2N2CCCC2)C1,20.4,9.1%,7.5%,.,.,10.9%
O=C(O/N=C\c1ccc(N2CCCCC2)c([N+](=O)[O-])c1)c1c(F)cccc1F,3.4,0.0%,23.1%,.,?,-23.2%
CC(NC(=O)C=Cc1ccco1)C(=O)NC(Cc1ccccc1)C(N)=O (stereo not drawn),24.4,.,.,.,.,.
COc1ccccc1/C=N/NC(=O)c1ccc(NC(=O)c2cccc([N+](=O)[O-])c2)cc1,.,.,8.1%,.,.,.
O=[N+]([O-])c1cccc(NC(=S)Nc2nc(-c3ccc(Cl)cc3Cl)cs2)c1,-87.3*,.,-1.8%,.,.,.
Cc1ccc(CNC(=O)CCC2CCCN(Cc3ccc4cccc(F)c4n3)C2)o1 (stereo not drawn),12.1,-11.7%,39.8µM*,-6.5%,0.8%,-23.8%
O=C(NCCCCc1ccccc1)C1CC(c2ccccc2[N+](=O)[O-])=NO1 (stereo not drawn),11.3,-6.8%,2.9%,-2.9%,-10.7%,-12.1%
Cc1ccc2c(c1)c(/C=C/c1cc[n+](C)cc1)c(C)n2C,-97.7*,?,-11.3%,-23.1%,i,10µM*
COc1ccc(S(=O)(=O)N2CCOC2CNC(=O)C(=O)NCCc2c[nH]c3ccccc23)cc1 (stereo not drawn),-1.9,22.4µM*,-13.7%,-10.1%,-18.3%,?
CC(=O)N1CCN(c2cc(-c3ccccc3)nc3cc(-c4cccc(Cl)c4)nn23)CC1,-89.4*,17.8µM*,.,?,?,.
O=C(Nc1ccc(F)cc1)c1nc(S(=O)(=O)Cc2ccccc2)ncc1Cl,-111.8*,?,6.31µM*,.,.,8.91µM*
COc1ccccc1NC(=O)C1C2C=CC(C2)C1C(=O)NCc1cccnc1 (stereo not drawn),-24.4,-11.9%,-20.1%,.,.,9.1%
Cn1c(C(=O)N2CCCc3ccccc32)cc2c(=O)n3ccccc3nc21,.,.,9.9%,.,.,.
Cn1c2c(c(=O)n(C)c1=O)C(C(F)(F)F)(C(F)(F)F)N=C(CCC1CCCCC1)N2,-103.0*,14.1µM*,8.1%,?,?,?
OCC1(CCOc2ccccc2)CCN(Cc2cn[nH]c2-c2ccc(F)cc2)CC1,?,-26.5%,-6.8%,-2.3%,-17.3%,0.2%
SMILES,HCMV antiviral,FMDV inh,Sm TGR inh,Vaccinia mCherry,Vaccinia Venus,HCV inhibitor
COc1c([N+](=O)[O-])cc(C(=O)NNC(=O)c2ccc(C)cc2)cc1[N+](=O)[O-],55.8,-22.5%,6.8%,-6.1%,-5.6%,-6.1%
CC(C)Cc1nc(Cl)c(C#N)c2c1CCCC2,-75.5*,-31.7%,-7.1%,.,.,-10.8%
Cc1ccc(C(NC(=O)C(C)C)c2cc([N+](=O)[O-])c3cccnc3c2O)cc1 (stereo not drawn),-12.8,-10.0%,-14.4%,-29.7%,?,12.6µM*
C=CCc1cc(/C=C2/NC(=O)NC2=O)cc(OCC)c1O,-1.7,-2.5%,50.1µM*,?,-0.1%,-19.6%
Cc1scc(C(=O)NNC(=S)NCC2CCCO2)c1-c1ccccc1 (stereo not drawn),-62.0*,-17.7%,-3.1%,-0.8%,-12.9%,11.7%
Cc1ccc(C(=O)c2coc3c2C(=O)C(=O)c2ccccc2-3)cc1,-22.5,.,?,-10.5%,3.2%,?
CCN(C(=O)CSc1nc2n[nH]c(C)c2c(=N)n1-c1ccc(Cl)c(C)c1)c1cccc(C)c1,0.0,-28.8%,-13.6%,.,.,?
CC(=O)c1ccc(N2CCN(c3ncccn3)CC2)cc1,41.6,36.4%,-3.8%,35.4%,-1.6%,-6.9%
Cc1ccccc1-c1nc(-c2ccccn2)no1,-7.9,6.31µM*,61.3%,0.3%,8.7%,4.8%
O=C(C/C=N\OCc1ccc(Cl)cc1Cl)Nc1ccccc1,-21.1,-9.4%,6.4%,i,-10.5%,1.0%
C=C1CCN(C(C)C(=O)OC)S(=O)(=O)c2ccccc21 (stereo not drawn),-17.2,11.1%,-5.2%,i,0.5%,-2.6%[8.37 µM]
CCN1CCN(CCCNC(=O)c2cnn(-c3ccc(OC)cc3)c2C2CCN(C(=O)OC(C)(C)C)CC2)CC1,?,0.4%,-2.4%,-7.4%,-3.1%,.
O/N=C/c1ccc(OCc2ccccc2F)c(Cl)c1,100.9,-4.7%,-7.7%,-6.0%,-24.1%,1.1%
COc1ccc(CCNC(=O)COC(=O)Cc2ccccc2)cc1,?,-16.5%,14.3%,i,-10.8%,33.6%
Cc1ccc(Cn2cnc3ccccc32)cc1,29.9,.,1.9%,13.5%,7.9%,?
CCOC(=O)c1cc2c(=Cc3ccc(N(C)C)cc3)c3ccccc3n2[n+]1C,-87.8*,17.8µM*,.,162.4%,133.9%,?
CCOC(=O)c1cnn(C)c1NC(=O)c1ccc(Cl)cc1Cl,.,-8.9%,-7.8%,-14.5%,-2.9%,0.2%
CN(NS(=O)(=O)c1ccccc1)C(=O)c1ccccc1,-99.9*,-15.1%,.,-19.1%,5.1%,17.3%
CN1C(=O)C(n2cccc2)c2ccccc21 (stereo not drawn),-0.5,.,.,.,.,.
COC(=O)[C@@H](NCc1ccc(B(O)O)cc1)C(C)C,-1.0,-6.9%,.,-13.2%,-1.2%,20.0%
O=C(NC(=S)Nc1cccc(S(=O)(=O)NC2=NCCC2)c1)c1cc(-c2ccco2)nc2ccccc12,-81.0*,-9.7%,12.6µM*,?,-18.9%,-19.9%
